Experimental data: PubChem BioAssay (NCATS)
Inconclusive results are not listed. Activity calls are given as the source filed them. Unless noted, calls come from the whole dose curve; as a rule, active = well fitted curve in the direction sought with a large enough effect; inconclusive = small, poorly fitted or top-dose-only effect, or another doubt; inactive = no such curve, though single readings can be large; an effect the other way counts as inactive or inconclusive.

Assays:
[1] = qHTS Assay for Identification of Small Molecule Agonists for Thrombopoietin (TPO) Signaling Pathway (AID 917); conditions: TPO signaling pathway reporter cells, agonist qHTS, stimulated with TPO at its EC50; series mostly up to 38.5 µM
Procedure, shortened: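 Luminescence from a Glycoprotein IIb promoter–driven luciferase reporter served as read-out in murine Ba/F3 cells carrying the human TPO receptor. Cells, deprived of IL-3 overnight, received compounds with 26 pM TPO and were incubated 24 hrs at 37 C.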

[2] = target: Muscarinic acetylcholine receptor M1 (Rattus norvegicus) (UniProt P08482); assay: qHTS Assay for Antagonists of Acetylcholine Muscarinic M1 Receptor: Kinetic Measurement of Intracellular Calcium Response (AID 943); conditions: M1-expressing cells, kinetic intracellular calcium fluorescence; series mostly up to 35.3 µM;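 note: Fluo-4 calcium signal as peak divided by basal fluorescence over 4 min; nearly all actives have a fitted effect of over 75% in size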
Procedure, shortened: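 Rat M1-CHO cells, 2000/well, overnight → Fluo-4 no-wash dye with probenecid, 1 h 37C → compound 10 min, room temp → basal read 6 s → carbachol EC80 (100 nM) → 4 min kinetic read; peak/basal.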

[3] = target: Pyruvate kinase PKM (Homo sapiens) (UniProt P14618); assay: qHTS Assay for Activators of Human Muscle Pyruvate Kinase (AID 954; active = well fitted curve in the direction sought with a large enough effect, not every such curve was filed as active); conditions: purified human muscle pyruvate kinase, luciferase-coupled luminescence, 1 h; series mostly up to 57.5 µM
Procedure, shortened: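 Human PKM2 activity is measured as ATP generation, detected by luciferase-coupled luminescence. The enzyme (0.1 nM) acts on 0.5 mM PEP and 0.1 mM ADP for 1 h at ambient temperature; data are normalized to uninhibited and full-inhibition wells.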

[4] = target: alpha-glucosidase (Oryza sativa, rice) (UniProt Q653V4); assay: Counterscreen for Glucocerebrosidase Inhibitors: qHTS Assay for Rice alpha-Glucosidase at pH 5.0 (AID 997); conditions: rice alpha-glucosidase enzyme activity; series mostly up to 76.9 µM
Procedure, shortened: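 Rice alpha-glucosidase (4 nM final) with 400 uM 4-methylumbelliferyl-alpha-D-glucopyranoside in citrate buffer pH 5.0, 20 min at room temperature, stopped at pH 10; fluorescence 365/440 nm, compounds 0.7 nM–77 uM, AC50 from Hill fits.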

[5] = target: Endonuclease 4 (Escherichia coli (strain K12)) (UniProt P0A6C1); assay: Counterscreen for APE1 Inhibitors: qHTS Validation Assay for Inhibitors of Endonuclease IV (AID 1708); conditions: E. coli endonuclease IV, DNA cleavage fluorescence; series mostly up to 57.1 µM
Procedure, shortened: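 E. coli EndoIV at 2 nM final, preincubated 15 min at room temperature with compound, then 50 nM TAMRA/BHQ-2 THF abasic-site duplex added. Buffer: 50 mM Tris-HCl pH 7.5, 50 mM NaCl, 2 mM MgCl2, 1 mM DTT, 0.01% Tween-20. Kinetic fluorescence increase, third minus first read.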

[6] = target: Transient receptor potential cation channel subfamily V member 1 (Homo sapiens) (UniProt Q8NER1); assay: HTS Assay for Compounds that Act as Enhancers of the Vanilloid Receptor 1 (AID 488979); conditions: TRPV1-expressing cells, enhancer of channel activity, stimulated with capsaicin at EC20; series mostly up to 41.7 µM
Procedure, shortened: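 TRPV1 cells loaded with Fluo-8 calcium dye; compound added and Ca2+ signal (ex 480/em 520 nm) followed 3 min, then capsaicin at EC20 added and read 2 more min to detect enhancement.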

[7] = Validation screen for small molecules that induce DNA re-replication in SW480 colon adenocarcinoma cells (AID 504364); conditions: DNA re-replication phenotype (high-content imaging); series mostly up to 46.1 µM
Procedure, shortened: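 250 cells/well; compound pinned in; 48 hr, 37 C, 5% CO2; Hoechst added, 40 min; nuclear fluorescence imaged, 405 ex / 500-530 em; re-replication scored as increase in high-intensity nuclei.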

[8] = target: Voltage-gated inwardly rectifying potassium channel KCNH2 (Homo sapiens) (UniProt Q12809); assay: qHTS Assay for Small Molecule Inhibitors of the Human hERG Channel Activity (AID 588834); conditions: U2OS BacMam hERG, FluxOR thallium flux fluorescence; series mostly up to 46.1 µM;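 note: top concentration of the series differs between compounds; lower thallium flux fluorescence means stronger hERG block; nearly all actives have a fitted effect of over 50% in size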
Procedure, shortened: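 hERG-BacMam U2OS, 2000 cells/well; 0.7X FluxOR loading 1 hr RT dark; cpd ~10 min 37 °C; stim buffer; FDSS fluorescence 2 min @ 1 s; AC50 Hill fit.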

[9] = NCATS anti-infectives library activity on the primary C. elegans qHTS viability assay (AID 1745855; calls by dose curve; note: potency is the fitted concentration of half-maximal effect); conditions: C. elegans worm area imaging, day 7; series mostly up to 41.8 µM
Procedure, shortened: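 Viability read-out is GFP fluorescence of PE254-GFP-FLuc C. elegans, measured by laser cytometry (488 nm) at day 0, 3 and 7. Ten L1 worms per well were incubated 7 days at 21 °C with compounds and bacterial capsules in S medium.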

[10] = qHTS for differential inhibitors of proliferation of Plasmodium falciparum line GB4 (AID 1816); conditions: Potency: Plasmodium falciparum GB4 proliferation inhibition; series mostly up to 28.7 µM;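 note: potency is the fitted concentration of half-maximal effect; parasite growth measured after 72 h incubation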
[11] = qHTS for differential inhibitors of proliferation of Plasmodium falciparum line 3D7 (AID 1876); note: potency is the fitted concentration of half-maximal effect; conditions: P. falciparum 3D7 proliferation inhibition; series mostly up to 28.7 µM
[12] = qHTS for differential inhibitors of proliferation of Plasmodium falciparum line W2 (AID 1883); conditions: Potency: Plasmodium falciparum W2 proliferation inhibition; series mostly up to 28.7 µM;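 note: potency is the fitted concentration of half-maximal effect; parasites grown with compound for 72 h before lysis and staining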
[13] = qHTS for differential inhibitors of proliferation of Plasmodium falciparum line HB3 (AID 1886); conditions: Potency: Plasmodium falciparum HB3 proliferation inhibition; series mostly up to 28.7 µM;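 note: potency is the fitted concentration of half-maximal effect; parasites grown with compound for 72 h before SYBR Green readout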
[14] = target: RecQ-like DNA helicase BLM (Homo sapiens) (UniProt P54132); assay: qHTS Validation Assay for Inhibitors of Bloom's syndrome helicase (BLM) (AID 2364); conditions: BLM helicase DNA unwinding, fluorescence, in vitro; series mostly up to 57.1 µM
Procedure, shortened: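 50 nM BLM preincubated 15 min at room temperature with compound in pH 8.0 Tris buffer containing 2.5 ug/ml poly(dI-dC); started with 200 nM TAMRA/BHQ-2 forked duplex and 2 mM ATP (final). Unwinding read as TAMRA fluorescence increase, two reads 2 h apart.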

[15] = Quantitative high throughput screen for delayed death inhibitors of the malarial parasite plastid, 96 hour incubation (AID 488745); conditions: Plasmodium falciparum growth; series mostly up to 28.7 µM; note: potency is the fitted concentration of half-maximal effect; nearly all actives have a fitted effect of over 70% in size
Procedure, shortened: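 Infected erythrocytes were added to compound in Albumax-supplemented RPMI 1640 at 0.1% parasitemia and 2% hematocrit (final), incubated 96 h at 37 C under 5% CO2, then luciferase reagent was added and luminescence measured.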

[16] = target: Luciferin 4-monooxygenase (Photinus pyralis) (UniProt P08659); assay: Biochemical firefly luciferase enzyme assay for NPC (AID 624030);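 note: purified P. pyralis luciferase at 10 nM with luciferin and ATP substrate; nearly all actives have a fitted effect of over 70% in size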; conditions: purified P. pyralis luciferase, luminescence, 5 min; series mostly up to 58.6 µM
Procedure, shortened: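 Purified P. pyralis luciferase at 10 nM in 50 mM Tris Acetate (final), luminescence read within 5 minutes of enzyme addition to compounds. Activity normalised to PTC124 versus DMSO; concentration-response curves classed by r2, magnitude and activity.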

Measured: Potency

Sequence of Pyruvate kinase PKM (Homo sapiens) (P14618 whole entry, looked up): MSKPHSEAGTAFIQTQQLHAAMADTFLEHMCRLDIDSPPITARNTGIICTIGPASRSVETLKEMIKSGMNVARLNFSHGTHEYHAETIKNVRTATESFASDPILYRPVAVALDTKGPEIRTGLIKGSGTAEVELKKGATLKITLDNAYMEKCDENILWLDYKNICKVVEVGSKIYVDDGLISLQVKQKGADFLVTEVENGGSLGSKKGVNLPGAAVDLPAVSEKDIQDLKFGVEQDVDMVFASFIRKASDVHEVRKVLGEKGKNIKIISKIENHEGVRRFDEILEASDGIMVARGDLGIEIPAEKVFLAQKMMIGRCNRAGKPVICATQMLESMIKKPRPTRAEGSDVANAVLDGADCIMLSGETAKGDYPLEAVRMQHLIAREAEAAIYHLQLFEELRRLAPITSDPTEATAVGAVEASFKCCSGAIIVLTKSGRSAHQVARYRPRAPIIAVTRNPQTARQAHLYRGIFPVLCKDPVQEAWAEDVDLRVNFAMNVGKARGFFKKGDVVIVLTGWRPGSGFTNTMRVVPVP
Sequence of Voltage-gated inwardly rectifying potassium channel KCNH2 (Homo sapiens) (Q12809 whole entry, looked up): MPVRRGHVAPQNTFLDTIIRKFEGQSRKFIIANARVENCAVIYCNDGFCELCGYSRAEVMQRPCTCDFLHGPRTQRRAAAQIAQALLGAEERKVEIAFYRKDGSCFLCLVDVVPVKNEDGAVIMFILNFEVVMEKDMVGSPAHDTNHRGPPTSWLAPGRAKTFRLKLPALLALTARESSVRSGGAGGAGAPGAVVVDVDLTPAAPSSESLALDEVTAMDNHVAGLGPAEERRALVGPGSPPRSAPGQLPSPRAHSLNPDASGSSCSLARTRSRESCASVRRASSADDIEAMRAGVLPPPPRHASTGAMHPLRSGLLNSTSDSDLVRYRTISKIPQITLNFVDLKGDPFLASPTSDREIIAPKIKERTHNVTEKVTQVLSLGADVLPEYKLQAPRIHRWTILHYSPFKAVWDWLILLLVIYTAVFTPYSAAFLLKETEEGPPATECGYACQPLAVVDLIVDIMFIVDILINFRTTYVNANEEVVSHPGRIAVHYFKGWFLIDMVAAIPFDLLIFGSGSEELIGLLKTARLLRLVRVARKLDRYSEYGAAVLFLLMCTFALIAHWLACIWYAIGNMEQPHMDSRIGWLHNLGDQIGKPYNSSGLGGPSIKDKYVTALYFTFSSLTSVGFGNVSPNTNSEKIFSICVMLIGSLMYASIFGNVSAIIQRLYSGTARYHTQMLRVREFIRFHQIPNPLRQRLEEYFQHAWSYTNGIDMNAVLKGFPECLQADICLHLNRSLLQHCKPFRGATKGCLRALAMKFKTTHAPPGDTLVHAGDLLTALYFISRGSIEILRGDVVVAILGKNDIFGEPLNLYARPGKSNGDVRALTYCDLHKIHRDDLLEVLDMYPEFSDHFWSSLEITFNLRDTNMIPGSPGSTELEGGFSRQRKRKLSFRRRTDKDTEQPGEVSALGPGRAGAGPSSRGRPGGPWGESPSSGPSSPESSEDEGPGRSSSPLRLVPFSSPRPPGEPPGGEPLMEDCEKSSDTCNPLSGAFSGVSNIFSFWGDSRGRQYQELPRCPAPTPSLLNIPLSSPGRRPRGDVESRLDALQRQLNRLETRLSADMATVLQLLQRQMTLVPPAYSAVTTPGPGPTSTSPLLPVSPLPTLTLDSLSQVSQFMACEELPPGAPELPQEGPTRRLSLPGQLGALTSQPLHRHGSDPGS
Sequence of Luciferin 4-monooxygenase (Photinus pyralis) (P08659 whole entry, looked up): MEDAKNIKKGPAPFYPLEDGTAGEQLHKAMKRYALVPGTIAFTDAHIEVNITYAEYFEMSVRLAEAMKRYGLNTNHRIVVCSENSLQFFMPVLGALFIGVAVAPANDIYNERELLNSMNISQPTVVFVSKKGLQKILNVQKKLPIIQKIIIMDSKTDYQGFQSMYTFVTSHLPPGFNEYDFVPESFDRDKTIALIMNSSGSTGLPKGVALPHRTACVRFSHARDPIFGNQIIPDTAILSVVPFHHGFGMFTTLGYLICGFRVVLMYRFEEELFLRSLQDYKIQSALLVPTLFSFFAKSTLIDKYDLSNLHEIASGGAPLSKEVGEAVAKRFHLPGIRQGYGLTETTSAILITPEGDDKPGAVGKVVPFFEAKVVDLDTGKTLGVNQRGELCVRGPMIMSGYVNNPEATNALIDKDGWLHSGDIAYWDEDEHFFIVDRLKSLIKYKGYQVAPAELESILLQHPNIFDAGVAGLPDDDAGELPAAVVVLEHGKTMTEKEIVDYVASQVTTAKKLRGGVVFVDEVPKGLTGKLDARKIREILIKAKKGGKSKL
Sequence of Muscarinic acetylcholine receptor M1 (Rattus norvegicus) (P08482 whole entry, looked up): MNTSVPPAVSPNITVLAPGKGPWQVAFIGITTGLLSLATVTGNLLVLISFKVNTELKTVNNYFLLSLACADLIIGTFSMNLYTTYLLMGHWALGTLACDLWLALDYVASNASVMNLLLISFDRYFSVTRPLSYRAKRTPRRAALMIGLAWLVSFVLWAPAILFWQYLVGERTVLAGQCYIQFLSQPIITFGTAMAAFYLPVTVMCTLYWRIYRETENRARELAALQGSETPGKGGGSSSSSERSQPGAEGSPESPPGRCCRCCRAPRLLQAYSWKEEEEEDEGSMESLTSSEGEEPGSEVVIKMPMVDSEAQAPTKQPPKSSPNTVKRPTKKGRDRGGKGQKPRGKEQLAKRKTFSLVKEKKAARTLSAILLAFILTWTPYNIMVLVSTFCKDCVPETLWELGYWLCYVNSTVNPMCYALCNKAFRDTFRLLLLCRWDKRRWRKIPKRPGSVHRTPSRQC
Sequence of Transient receptor potential cation channel subfamily V member 1 (Homo sapiens) (Q8NER1 whole entry, looked up): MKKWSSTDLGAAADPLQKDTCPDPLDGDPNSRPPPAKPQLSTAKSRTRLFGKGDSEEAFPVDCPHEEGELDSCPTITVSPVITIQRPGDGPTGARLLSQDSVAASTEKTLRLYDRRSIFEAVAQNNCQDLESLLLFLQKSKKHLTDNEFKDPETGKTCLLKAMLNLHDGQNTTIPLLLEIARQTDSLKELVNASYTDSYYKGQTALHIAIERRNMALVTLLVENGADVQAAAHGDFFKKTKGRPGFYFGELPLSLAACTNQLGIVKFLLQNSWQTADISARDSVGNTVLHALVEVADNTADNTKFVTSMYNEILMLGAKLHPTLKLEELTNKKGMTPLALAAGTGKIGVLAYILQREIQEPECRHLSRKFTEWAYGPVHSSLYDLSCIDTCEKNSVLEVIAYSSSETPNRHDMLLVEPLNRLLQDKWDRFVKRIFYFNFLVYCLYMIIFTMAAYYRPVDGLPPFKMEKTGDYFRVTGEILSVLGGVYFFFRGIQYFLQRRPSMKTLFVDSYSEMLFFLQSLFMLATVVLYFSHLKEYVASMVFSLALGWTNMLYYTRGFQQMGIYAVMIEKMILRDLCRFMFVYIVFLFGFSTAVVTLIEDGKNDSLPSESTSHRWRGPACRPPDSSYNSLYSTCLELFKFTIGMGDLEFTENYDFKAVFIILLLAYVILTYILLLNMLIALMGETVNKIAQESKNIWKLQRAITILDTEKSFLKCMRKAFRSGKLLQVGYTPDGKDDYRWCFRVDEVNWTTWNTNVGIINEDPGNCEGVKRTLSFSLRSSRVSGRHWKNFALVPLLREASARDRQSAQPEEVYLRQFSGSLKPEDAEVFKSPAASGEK
Sequence of RecQ-like DNA helicase BLM (Homo sapiens) (P54132 whole entry, looked up): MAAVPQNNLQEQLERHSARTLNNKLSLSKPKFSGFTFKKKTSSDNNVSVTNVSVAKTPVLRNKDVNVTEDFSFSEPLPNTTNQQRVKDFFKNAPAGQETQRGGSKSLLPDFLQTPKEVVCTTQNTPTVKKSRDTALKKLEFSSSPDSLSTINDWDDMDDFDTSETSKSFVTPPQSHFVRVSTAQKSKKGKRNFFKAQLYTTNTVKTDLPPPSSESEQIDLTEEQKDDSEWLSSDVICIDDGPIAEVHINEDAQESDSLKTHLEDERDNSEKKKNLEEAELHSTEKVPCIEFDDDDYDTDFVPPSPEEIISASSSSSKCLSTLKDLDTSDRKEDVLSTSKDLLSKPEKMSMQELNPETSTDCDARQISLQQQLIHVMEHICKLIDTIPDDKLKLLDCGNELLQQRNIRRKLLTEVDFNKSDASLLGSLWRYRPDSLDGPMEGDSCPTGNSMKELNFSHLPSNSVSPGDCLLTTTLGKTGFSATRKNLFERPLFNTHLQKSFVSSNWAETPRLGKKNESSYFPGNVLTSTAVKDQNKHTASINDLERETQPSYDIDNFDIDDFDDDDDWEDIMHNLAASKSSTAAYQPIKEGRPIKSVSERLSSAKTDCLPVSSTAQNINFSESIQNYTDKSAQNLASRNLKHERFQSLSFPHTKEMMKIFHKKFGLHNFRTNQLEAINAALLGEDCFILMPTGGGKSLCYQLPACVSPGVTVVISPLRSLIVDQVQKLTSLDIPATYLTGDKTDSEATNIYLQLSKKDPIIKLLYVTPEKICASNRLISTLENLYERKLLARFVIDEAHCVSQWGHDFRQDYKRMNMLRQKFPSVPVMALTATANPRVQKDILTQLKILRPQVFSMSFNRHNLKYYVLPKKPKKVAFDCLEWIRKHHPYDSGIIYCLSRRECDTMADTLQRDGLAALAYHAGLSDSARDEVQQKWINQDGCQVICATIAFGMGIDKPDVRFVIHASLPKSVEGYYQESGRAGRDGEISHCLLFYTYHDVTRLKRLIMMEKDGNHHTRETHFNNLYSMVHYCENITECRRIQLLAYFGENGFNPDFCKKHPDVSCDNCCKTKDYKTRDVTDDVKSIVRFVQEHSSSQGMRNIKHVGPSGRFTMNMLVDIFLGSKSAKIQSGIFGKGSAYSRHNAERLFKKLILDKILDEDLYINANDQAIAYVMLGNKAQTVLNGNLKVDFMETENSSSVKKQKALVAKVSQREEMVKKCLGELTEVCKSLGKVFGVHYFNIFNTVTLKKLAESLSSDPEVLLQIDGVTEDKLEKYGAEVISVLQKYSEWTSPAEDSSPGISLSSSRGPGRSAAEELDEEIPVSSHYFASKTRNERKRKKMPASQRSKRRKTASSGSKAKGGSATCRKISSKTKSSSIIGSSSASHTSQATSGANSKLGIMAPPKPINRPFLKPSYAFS

COc1ccc2c(c1)c(CC(=O)O)c(C)n2Cc1ccc(F)cc1
inactive: [1] | [2] | [3] | [4] | [5] | [6] | [7] | [8]

CC(=O)N1c2ccc(-c3ccc(C(=O)O)cc3)cc2[C@H](Nc2ccc(Cl)cc2)C[C@@H]1C
active: [9] 23000 nM

CCCNC[C@H](O)COc1ccccc1C(=O)CCc1ccccc1
inactive: [3] | [4] | [14]
active: [10] 316 nM | [11] 891 nM | [12] 282 nM | [13] 1120 nM | [15] 2620 nM

Nc1nc(F)nc2c1ncn2[C@@H]1O[C@H](COP(=O)(O)O)[C@@H](O)[C@@H]1O
inactive: [16]
